Source: PubChem (National Center for Advancing Translational Sciences (NCATS))
KB-V1 cytotox: kills drug-selected multidrug resistant KB-V1 cells | KB-V1 MDR cells viability, CellTiter-Glo, 72 h | Potency, µM (series often up to 46.1 µM), hits mostly cytotoxic | 400,000 compounds, 3.4% hits; also: % is scaled to controls: 0 for no effect and ±100 for the full control effect; nearly all actives have a fitted effect of over 60% in size
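Potencies derive from concentration-effect curves fitted to normalized luminescence (CellTiter-Glo) of KB-V1 cells treated for 72 h at 37 degrees C in phenol-red-free DMEM containing 10% FBS.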
SW480 rerep: induces DNA re-replication in SW480 colon adenocarcinoma cells | SW480 DNA re-replication, Hoechst DNA content imaging, 48 h | Potency, µM (highest dose often 46.1 µM), for the others: at the top dose re-replication activation, usual class: activators | 340,000 compounds, 1.8% hits | AID 624297; also: % of control where 0% means no effect; nearly all actives have a fitted effect of over 55% in size
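250 cells/well; 23 nL cpd via pin tool; 48 hr, 37 C, 5% CO2; Hoechst 40 min; imager read of total nuclear intensity, ex 405/em 500-530 nm.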
KB-3-1 cytotox: KB-3-1 parental cell cytotoxicity; KB-3-1 viability, CellTiter-Glo ATP luminescence, 72 h; Potency, µM (series often up to 46.1 µM), actives largely listed as cytotoxic; 400,000 compounds, 1.4% hits; also: % is scaled to controls: 0 for no effect and ±100 for the full control effect; nearly all actives have a fitted effect of over 60% in size
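Cytotoxicity in the drug-sensitive parental line KB-3-1 was scored as loss of CellTiter-Glo luminescence following 72 h incubation with compound. Values come from curve fitting of normalized concentration-response data.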
MCF10A rerep: DNA re-replication induction in MCF 10a cells. 350,000 compounds, 2.9% hits. Potency, µM (titrated, usually from 46.1 µM), for inactives: top-dose activity, positive = re-replication, most hits filed as activators. MCF 10A DNA re-replication, Hoechst nuclear intensity, 48 h; also: % of control where 0% means no effect; nearly all actives have a fitted effect of over 50% in size
HT1080 IDH1KD tx: toxicity to HT-1080 IDH1 knockdown cells (counter line). HT-1080 IDH1 knockdown viability, ATP luminescence, 48 h. Potency, µM (titrated, usually from 46.1 µM), for the others: at the top dose activity, negative = toxicity, most hits filed as cytotoxic. 360,000 compounds, 2% hits;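 also: 0% = DMSO wells and -100% = cell-free medium wells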
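Luminescent ATP read-out (CellTiter-Glo, 10 min at room temperature) after 48 h compound exposure at 37 °C gave viability of IDH1-knockdown HT-1080 cells. Activity was normalised to DMSO and cell-free wells, then fitted as concentration-response curves.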
HT1080-NT tox: kills 2HG-producing HT-1080-NT fibrosarcoma cells. HT-1080-NT fibrosarcoma viability, CellTiter-Glo ATP luminescence, 48 h. Potency, µM (titrated, usually from 46.1 µM), for inactives: top-dose activity, negative = less viability, most hits filed as cytotoxic. 360,000 compounds, 1.6% hits. AID 686970;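 also: NT is the 2HG producing partner of a matched IDH1 knockdown line; 0% = DMSO-treated cells and -100% = media-only wells without cells; nearly all actives have a fitted effect of over 55% in size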
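HT-1080-NT fibrosarcoma cells (2HG-overproducing), 750 cells/well in RPMI with 5% FBS, dosed after 2 h and incubated 48 h at 37C. CellTiter-Glo luminescence normalized to DMSO and no-cell wells; concentration-response curves fitted and classed.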
* = called active by the depositor; i = inactive; ? = inconclusive; . = no result given; [ ] = remark or other dose. The list is not random: actives were taken first. Their share in the collection is about 8%. Calls follow the shape of the dose curve; as a rule, active = well fitted curve in the direction sought with a large enough effect; inconclusive = small, poorly fitted or top-dose-only effect, or another doubt; inactive = no such curve, though single readings can be large; an effect the other way counts as inactive or inconclusive. Potency is read from the fitted curve at half-maximal effect.

SMILES	KB-V1 cytotox	SW480 rerep	KB-3-1 cytotox	MCF10A rerep	HT1080 IDH1KD tx	HT1080-NT tox
COCCn1c(SCC(=O)Nc2ccc(C(F)(F)F)cc2)nc2c([nH]c3ccccc32)c1=O	i	.	i	.	.	.
O=C(c1cc(-c2cccs2)nn1-c1ccccc1)N1CCN(S(=O)(=O)c2ccccc2)CC1	16.4µM*	?	i	14.0%	0.1%	-2.9%
c1ccc(-c2noc(-c3ccc4ccccc4c3)n2)nc1	5.8µM*	-15.8%	?	17.2%	-24.9%	-19.0%
COc1cccc(-n2c(SCc3ccccc3C)nc3c([nH]c4ccccc43)c2=O)c1	23.1µM*	.	i	.	.	.
O=C(NNCC(O)COc1ccccc1)c1ccccc1 (stereo not given)	i	1.4%	i	-1.2%	16.8%	3.8%
Cc1cc(/C=C(\C#N)C(=O)NC2CCCCCC2)c(C)[nH]1	?	-4.2%	i	-26.7%	-18.8%	-8.5%
O=C(CCSc1ccc(Cl)c(Cl)c1)NC12CC3CC(CC(C3)C1)C2	?	?	?	18.4µM*	-18.4%	-23.1%
COc1ccc(NC(C)=O)cc1NC(=O)c1cccc(S(=O)(=O)N2CCN(Cc3ccccc3)CC2)c1	16.4µM*	-0.2%	i	1.4%	15.3%	-2.2%
Cc1cc(C)cc(OCC(=O)NC(Cc2c[nH]c3ccccc23)C(=O)O)c1 (stereo not given)	i	.	i	.	.	.
O=C(Nc1ccc2c(c1)CCC2)c1ccc(F)c(S(=O)(=O)N2CCOCC2)c1	3.26µM*	?	?	11.0%	-14.8%	-0.9%
Cc1ccc(NCCCn2cnc(C(=O)Nc3ccc(C)c(C)c3)n2)cc1C	?	-7.4%	i	-0.7%	-8.3%	1.1%
O=C(NCC(=O)N1CCN(Cc2ccccc2)CC1)c1cc(Cl)cc([N+](=O)[O-])c1	?	-9.0%	23.1µM*	-11.4%	?	-20.3%
Cc1ccccc1-c1cc(=O)c2c(O)cccc2o1	i	-9.3%	?	-10.3%	7.6%	7.4%
COc1ccc(S(=O)(=O)N2CCCCCC2)cc1NC(=O)CCNC(=O)c1ccc(Cl)cc1	i	.	i	.	-3.6%	-18.0%
O=C(/C=C/c1ccccc1)OCN1C(=O)c2ccccc2C1=O	i	-7.7%	i	-1.8%	14.5%	8.0%
O=C(COc1cccc(Br)c1)Nc1ccc(Cl)c(S(=O)(=O)N2CCOCC2)c1	?	-1.3%	i	?	-10.1%	16.4µM*
COc1ccc(-c2csc(C(C)(O)c3ccccc3)n2)cc1 (stereo not given)	i	.	i	.	?	?
COc1ccc(C)cc1S(=O)(=O)N1CCC(C)CC1	18.4µM*	7.9%	i	4.0%	-3.1%	-6.3%
COc1ccc(-c2nc3ccccc3s2)cc1NC(=O)c1cccc([N+](=O)[O-])c1C	i	.	i	.	.	.
O=C(CSc1ncnc2ccccc12)Nc1ccc2c(c1)OCO2	i	0.1%	i	?	-4.4%	-11.4%
CC(C)(C)NCC(=Cc1ccccc1)C(=O)c1ccccc1	?	5.17µM*	5.17µM*	1.84µM*	5.8µM*	6.51µM*
CC(C)(C)C(=O)Nc1ccc(C(=O)N/N=C/c2ccccc2OC(=O)c2ccc(Cl)cc2)cc1	i	2.59µM*	i	11.7%	?	-25.1%
COc1cc(/C=C(\C#N)c2nc3ccccc3[nH]2)cc(OC)c1O	?	?	i	?	-3.0%	-4.0%
Cn1c(SCCOc2ccccc2)nnc1-c1ccc(NC(=O)CCc2ccccc2)cc1	i	.	i	.	.	.
COc1ccccc1N1CCN(C(=O)c2cnn(-c3ccc(C)c(C)c3)c2C2CCN(C(=O)OC(C)(C)C)CC2)CC1	i	.	20.6µM*	.	.	.
SMILES	KB-V1 cytotox	SW480 rerep	KB-3-1 cytotox	MCF10A rerep	HT1080 IDH1KD tx	HT1080-NT tox
O=C(Nc1ccccc1N1CCCCC1)c1ccc(-c2cc(Cl)ccc2Cl)o1	i	?	i	25.8%	8.1%	13.9%
Cc1cccc[n+]1CC(=O)/C=C1\N(C)c2ccccc2C1(C)C	i	-3.6%	4.11µM*	?	?	-13.5%
O=S(=O)(c1ccc(Oc2ccc(S(=O)(=O)N3CCOCC3)cc2)cc1)N1CCOCC1	14.6µM*	-1.4%	?	0.3%	-2.5%[9.24 µM]	-3.4%
CCC(=O)Oc1c(C(=O)CC)cc2c(C)cc(=O)oc2c1C	16.4µM*	16.8%	i	22.3%	-6.5%	-4.8%
O=C(O)c1ccccc1NC(c1ccccc1)c1ccc2cccnc2c1O (stereo not given)	?	?	?	?	8.2µM*	-22.5%
COc1cccc(Oc2ccc(C(F)(F)F)cc2NC(=O)CN2C(=O)NC3(CCCC3)C2=O)c1	i	57.2%	?	18.4µM*	-22.3%	?
CN(C)CCSc1nc(-c2ccccc2)nc2c1COC(C)(C)C2	10.3µM*	-4.0%	i	20.5%	?	?
CCOC(=O)c1ccc(NC(=O)COCc2cc(-c3ccc4c(c3)OCO4)on2)cc1	i	.	i	.	.	.
Cc1cc(S(=O)(=O)Nc2ccc(N(C)C)cc2)c(C)s1	16.4µM*	3.2%	i	3.3%	-26.0%	-11.2%
Nc1ccccc1SCC1CSc2nc3ccccc3c(=O)n21 (stereo not given)	i	-4.1%	i	-6.9%	1.4%	9.6%
Cc1ccc(NC(=O)CC(=O)Nc2ccc(C)cc2C)c(C)c1	i	0.6%	?	9.0%	3.8%	1.8%
Clc1cc(Cl)cc(CN2CCSCC2)c1	i	-11.0%	i	6.3%	11.7%	8.1%
CCCCCCCCCC(=O)N/N=C(\C)c1cccnc1	i	-0.3%	i	?	-14.2%	-1.2%
N#Cc1nc(-c2ccc(OCc3ccccc3Cl)cc2)oc1N1CCCCCC1	i	.	i	.	.	.
COc1ccccc1-c1nc2ccccc2n(CC(C)C)c1=O	?	.	i	.	0.0%	1.0%
COc1ccc(OC)c(NC(=O)c2oc(=O)c3ccccc3c2-c2ccccc2)c1	i	.	?	.	.	.
